Hit rate of the full screen: of about 2,100 compounds, about 320 (15%) were called active. Not shown: some 52% with an inconclusive outcome. Calls come from the whole dose curve; as a rule, active = well fitted cell-killing curve with a large enough effect; inconclusive = small, poorly fitted or top-dose-only effect, or effect the other way; inactive = flat fitted curve, though single readings scatter. This is one part of the list. Where a call stands in place of a potency, no number is given.
Potency is the fitted concentration of half-maximal effect.

The nature of this experiment: Viability Counterscreen for CMV-Luciferase Assay of Inhibitors of ATXN expression. Note: nearly all actives have a fitted effect of over 55% in size. The settings on record: HEK-293 CMV-luciferase cells viability, protease fluorescence, 24 h. The gist of the method: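 Compounds are tested in a dilution series on HEK-293 cells carrying the CMV-driven luciferase. After a 24 hr incubation, a protease substrate (25 uM final, 30 min) gives the viability fluorescence, and SteadyGlo gives the reporter luminescence.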
(The purpose of a counterscreen is to sort out artefacts and off-target activity.)
Consider `COc1cc(/C=C2\COC/C(=C\c3cc(OC)c(OC)c(OC)c3)C2=O)cc(OC)c1OC`, for which the Potency was 1.58 µM (active). Consider `O=C(Nc1ccc(F)cc1)c1sccc1SCc1cccc(C(F)(F)F)c1`, for which the Potency entry is “inactive”. The result for `CC(=O)C(C(C)=O)c1c(Cl)c(O)c(O)c2c(C(=O)c3ccccc3)coc12` reads 7.08 µM (active); that for `O=C(Nc1ccc(N2CCN(C(=O)c3ccccc3)CC2)c(Cl)c1)c1ccc(Br)o1`, “inactive”; that for `O=C(N/N=C(\Cc1ncc[nH]1)c1ccccc1)c1cccnc1`, “inactive”. In the case of `COc1ccc(-c2n(CC(=O)OC3CC(C)CCC3C(C)C)c3ccccc3[n+]2C)cc1` (configuration not stated), the Potency was 7.94 µM (active).

For `CN(C)CCCNc1nc2cc(-c3cccc(Cl)c3)sc2c(=O)n1C`, the Potency result is “inactive”.

On to `CCCC(=O)NC(c1ccc(C(C)C)cc1)c1ccc2cccnc2c1O` (configuration not stated), for which the Potency result was “inactive”.

`COc1cc(OC)c(C(=O)C=Cc2ccc(OC)c(OC)c2)c(OC)c1`: the Potency is 20 µM (active). As to `CCc1cc2c(=O)c(-c3cnn(-c4ccccc4)c3)coc2c(CN2CCOCC2)c1O`, the Potency entry is “inactive”. For the compound `CC(OC(=O)c1cc(Br)ccc1O)C(=O)Nc1ccc(S(=O)(=O)N2CCCC2)cc1` (configuration not stated), the Potency is 28.2 µM (active). As to `COc1cccc(CNCCc2c[nH]c3ccccc23)c1OCc1ccc(F)cc1`, the Potency entry was “inactive”. With `c1ccc(CNc2nc(-c3ccccn3)nc3ccccc23)cc1` the figure was 7.94 µM (active); with `O=c1c2ccc(Cl)cc2nc(-c2cccc(C(F)(F)F)c2)n1O`, 10 µM (active). The result for `COC(=O)C(Cc1ccc(O)cc1)NC(=O)C(C)Oc1ccccc1` (configuration not stated) reads “inactive”; that for `COc1cc2c(O)c3c(c(-c4ccc5c(c4)OCO5)c2cc1OC)C(=O)OC3`, “inactive”. In the case of `CC(C)NC1CCC(Nc2ccnc3cc(Cl)ccc23)CC1` (configuration not stated), the Potency is 15.8 µM (active).

As to `Cc1ccc(C(=O)COC(=O)c2ccc3c(c2)C(=O)N(c2cccc4ncccc24)C3=O)cc1`, the Potency is 22.4 µM (active). In the case of `Cc1cc(C2=NNC(=NC3CC3)SC2)c(C)n1-c1ccccc1F`, the Potency entry is “inactive”. In the case of `Cc1ccc(S(=O)(=O)N2CCc3ccccc3CC2)cc1`, the Potency result is “inactive”.

Regarding `CCN(CC)CCNC(=O)CCc1c(C)nc2c(c(C)nn2-c2ccc(C)cc2)c1C`, the Potency is 3.55 µM (active). Regarding `CCN1c2ccccc2NC2N=C(OC)C(c3ccccc3)C21` (configuration not stated), the Potency was 12.6 µM (active). As to `CN1CCN(CC#CCn2c3ccccc3c3ccccc32)CC1`, the Potency result is “inactive”.

Turning to `CCOc1ccc(S(=O)(=O)NCCC(=O)N2CC=C(c3ccccc3)CC2)cc1`, the Potency result was “inactive”. With `COc1ccc(C)cc1NC(=O)COC(=O)c1c(C)nn(-c2ccccc2)c1C`, the Potency entry was “inactive”. On to `Cc1cc(NC(=O)CSc2nccn2-c2cccc(C)c2C)no1`, for which the Potency result was “inactive”. As for `CN1C/C(=C/c2cccnc2)C(=O)/C(=C/c2cccnc2)C1`, the Potency result was “inactive”. Consider `CNc1nc2c(N)ncnc2n1[C@H]1O[C@@H](CO)[C@H](O)[C@@H]1O`, for which the Potency entry is “inactive”. For the compound `Cc1cc(C(=O)CN2C(=O)c3ccccc3S2(=O)=O)c(C)n1C(C)C`, the Potency entry was “inactive”. With `O=C(N/N=C/c1cc(Cl)ccc1O)c1cccnc1` the entry was “inactive”; with `Cc1ccc(Sc2nnc(Cc3ccccc3)c3ccccc23)cc1`, “inactive”. With `Cc1cc(C)c2nc(N(CCCN(C)C)C(=O)c3ccc4c(c3)OCCO4)sc2c1` the figure was 31.6 µM (active); with `S=C(NCc1ccc(Cl)cc1Cl)NC1CCCCC1`, “inactive”. With `CCOC(=O)c1c(NC(=O)CSc2nnnn2-c2ccccc2)sc2c1CC(C)(C)NC2(C)C`, the Potency entry was “inactive”. As to `Cn1c(/C=C/c2ccc(Cl)cc2)c([N+](=O)[O-])c(=O)n(C)c1=O`, the Potency is 12.6 µM (active). With `COC(=O)c1ccsc1NC(=O)CN1CCN(Cc2ccc3c(c2)OCO3)CC1` the entry was “inactive”; with `CC(C)(C)c1ccc(Oc2ccc(N)cn2)cc1`, “inactive”. Regarding `Cc1cc(N2CCN(Cc3nc(-c4ccc(Cl)cc4)oc3C)CC2)cc(C)n1`, the Potency entry was “inactive”. With `CN1C2CCC1/C(=C\c1ccccc1)C(=O)/C2=C\c1ccccc1` the figure was 10 µM (active); with `O=c1c2c(nc3c(-c4ccc(Cl)cc4)c[nH]n13)CCC2`, “inactive”. With `CCC(C)(C)c1ccc(OCCCC[n+]2ccccc2)c(C(C)(C)CC)c1`, the Potency result is “inactive”. `NS(=O)(=O)c1ccc(N2N=C(c3ccccc3)CC2c2ccc(F)cc2)cc1` (configuration not stated): the Potency result is “inactive”. Regarding `Oc1c(C(Nc2ccccn2)c2cccnc2)cc(Cl)c2cccnc12` (configuration not stated), the Potency entry is “inactive”.

`Cc1cccc(OCCn2cc(/C=N/NC(=O)c3ccncc3)c3ccccc32)c1`: the Potency result was “inactive”. With `C=CCN(C(=O)CSc1nc2c(sc3ccccc32)c(=O)n1CCN(CC)CC)c1ccccc1` the figure was 20 µM (active); with `CCCc1nc(C)cc(N2CCN(c3ccccc3)CC2)n1`, “inactive”; with `COc1ccc(Br)cc1C(=O)NC(=S)Nc1ccc(CN2CCOCC2)cc1`, “inactive”. Take `COc1cccc(-c2nn(C)c3sc(C(=O)NCCCN(C)Cc4ccccc4)cc23)c1`: the Potency result was “inactive”. Turning to `CCc1ccc(CNC(=O)c2cc3c(C)nc4ccccc4c3o2)cc1`, the Potency entry was “inactive”.

For the compound `Cc1c(C(=O)N2c3ccccc3Sc3ccccc32)cccc1[N+](=O)[O-]`, the Potency entry was “inactive”. The result for `Cc1cc(Cl)ccc1-c1cc2nc(NCCCN(C)C)n(C)c(=O)c2s1` reads “inactive”. Take `Cc1cccc(N2CCN(C(=O)CNC(=O)Cc3ccccc3)CC2)c1C`: the Potency entry was “inactive”. Regarding `Cc1cc(OCc2nc(N)nc(N)c2-c2ccc(Cl)c(Cl)c2)ccc1[N+](=O)[O-]`, the Potency result is “inactive”. Turning to `CCc1sc(C(=O)Nc2nc(-c3ccccn3)cs2)cc1C`, the Potency was 11.2 µM (active). For `CC(=O)NC(c1ccco1)c1cc(Cl)c2cccnc2c1O` (configuration not stated), the Potency entry was “inactive”. As for `O=C(/C=C/c1ccccc1)NC(=S)NNC(=O)c1cnccn1`, the Potency was 10 µM (active).

Consider `c1ccc(Cn2c(-c3ccccc3)c[n+]3c2SCCC3)cc1`, for which the Potency result is “inactive”. Take `COc1cccc(C(=O)NC2CC3CCCC(C2)N3CC(=O)Nc2ccccc2C(F)(F)F)c1` (configuration not stated): the Potency entry is “inactive”. As for `CC1(C(=O)NC2CCN(Cc3ccccc3)CC2)CCN1Cc1ccc2ccccc2c1` (configuration not stated), the Potency entry is “inactive”. Consider `Cc1ccc(-c2nc3ccc(Cl)cn3c2CC(C)(C)C)cc1`, for which the Potency result was “inactive”. Consider `COc1c(C)cccc1C(=O)Nc1ccc(N2CCN(C(=O)c3ccccc3C)CC2)cc1`, for which the Potency is 31.6 µM (active). With `NS(=O)(=O)c1ccc(N2N=C(c3ccccc3)CC2c2cccc(Cl)c2)cc1` (configuration not stated) the entry was “inactive”.

The record behind these values is PubChem BioAssay AID1745849 (National Center for Advancing Translational Sciences (NCATS), 2022).
